Only some compounds are listed: those with a hit (about 1.6% of all), similar ones and a draw of the others.
Imprint erasure – induces erasure of genomic imprints in mouse ES cells; mouse ES Peg3-LacZ reporter, beta-gal luminescence, 40 h; Potency, µM (top dose mostly 60.7 µM), inactives show at the top dose activity change, positive = activation, most hits filed as activators; 110,000 compounds, 0.02% hits; AID 1948
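Readout: BetaGlo luminescence (5 min, room temp) for LacZ from the normally silent maternal Peg3 allele in female Peg3LacZ-Neo ES cells. Cells 300/well, 40 h, 37C, 5% CO2. Data normalized per plate to negative controls.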
p53ts 39C tox – kills p53ts cells at the nonpermissive temperature; H1299-p53A138V viability at 39C, ATP luminescence, 24 h; Potency, µM (series often up to 46.1 µM), for inactives: at the top dose activity change, negative = cell killing, actives largely listed as cytotoxic; 130,000 compounds, 1.5% hits; note: % is set by controls: 0 for no effect and ±100 for the full control effect; nearly all actives have a fitted effect of over 55% in size
IkB signaling – inhibitors of IkB signaling in ABC-DLBCL cells; ABC-DLBCL IkBa-CBG/CBR dual luciferase ratio, 4 h; response scale: scaled: untreated 0%, proteasome inhibitor 100%; Potency, µM (top dose mostly 57.1 µM), for the others: at the top dose IkBa stabilization activation; 110,000 compounds, 0.04% hits; active = well fitted curve in the direction sought with a large enough effect in the signal ratio, not every such curve was filed as active; inconclusive = small, poorly fitted or top-dose-only effect, or a change in a side signal; the % refers to the signal ratio;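 note: the direction sought is a rising ratio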
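Curves were fitted separately to fusion (green), unfused (red) and ratio luminescence, then classed by r2, magnitude and activity. Cells: OCI-Ly3, 4 h compound plus doxycycline at 37C; 10 uM MG-132 defined full response.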
p53ts 32C tox – p53ts cell cytotoxicity, permissive temperature. H1299-p53A138V at 32C, ATP luminescence viability, 24 h. Potency, µM (top dose mostly 46.1 µM), for inactives: top-dose activity change, negative = cytotoxicity, usual class: cytotoxic. 130,000 compounds, 0.93% hits. AID 924;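 note: 0% = DMSO and -100% = full killing by reference compound; nearly all actives have a fitted effect of over 55% in size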
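Viability by ATPlite luminescence after 24 h compound treatment (up to 46 uM) at the permissive 32C. Cells are H1299 carrying p53 A138V. Scale runs from DMSO basal to 100 uM tamoxifen as full kill; AC50 from Hill fits.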
Active calls of the source: *; ? = inconclusive; · = not tested or not shown; ! = repeats disagree; [ ] = another dose, or the depositor's remark. Unless noted, calls come from the whole dose curve; as a rule, active = well fitted curve in the direction sought with a large enough effect; inconclusive = small, poorly fitted or top-dose-only effect, or another doubt; inactive = no such curve, though single readings can be large; an effect the other way counts as inactive or inconclusive. Potency is the fitted concentration of half-maximal effect.

SMILES	Imprint erasure	p53ts 39C tox	IkB signaling	p53ts 32C tox
COc1ccc(NC(=O)c2ccc3[nH]c(C)cc(=O)c3c2)cc1	-11%[10.9 µM]	4%	-1%	2%
COc1cc(OC)cc(-c2nc3nc(C)c(CCC(=O)Nc4ccc(C)c(C)c4)c(C)n3n2)c1	-10%[10.9 µM]	0%	?	5%
O=C(Cn1c(=O)n(-c2ccccc2)c(=O)c2ccc(C(=O)NCc3ccc4c(c3)OCO4)cc21)Nc1ccc(Br)cc1	12%[10.9 µM]	-26%	-2%	-1%
Oc1ccc(NCc2ccc(OCc3ccccc3Cl)cc2)cc1	-65%[10.9 µM]	10µM*	?	?
Cc1cc(C)cc(OCCSc2nc(-c3ccc(C(C)(C)C)cc3)nc3cc(=O)[nH]n23)c1	-6%[10.9 µM]	?	5%	?
O=C(Nc1ccc(CN2CCOCC2)cc1)c1ccccc1F	·	-19%	·	?
Cc1cc(-n2c(SCc3ccccc3F)nc3[nH]ncc3c2=O)ccc1Cl	-11%[10.9 µM]	16µM*	?	12%
CCCCC(CC)CNC(=O)Cc1ccc(-n2c(=O)[nH]c3ccccc3c2=O)cc1 (stereo not drawn)	8%[10.9 µM]	-18%	?	11%
Cc1nn(C(=O)c2ccc3c(c2)OCO3)c(N)c1-c1ccccc1	-15%	?	12%	13µM*
CC1=C(C(=O)Nc2ccc(C)cc2C)C(c2cc(Br)ccc2F)n2ncc(C(=O)Nc3ccc(C)cc3)c2N1 (stereo not drawn)	-20%[10.9 µM]	13µM*	?	?
Brc1ccc(-c2nc(-c3ccccn3)no2)o1	-95%	6.3µM*	?	7.9µM*
CC1(C)C(=O)NC2=C1C(=O)C(=O)c1ccccc12	-68%	1µM*	?	1.3µM*
COc1ccc(CCNC(=O)c2cc(-c3ccc(C)cc3)nc3n[nH]c(-c4ccccc4)c23)cc1OC	-15%[10.9 µM]	-21%	1%	-11%
CCCCCn1c(NCc2ccc(OC)cc2)nc2ccccc21	-20%[10.9 µM]	16µM*	?	?
COc1ccc(C(=O)Nc2nnc(C)s2)cc1	-33%[10.9 µM]	13µM*	?	13µM*
COc1cc(NC(=O)c2ccc3oc(=O)c(S(=O)(=O)c4ccccc4)cc3c2)cc(OC)c1	-6%[10.9 µM]	?	?	16µM*
Cc1ccc(C(=O)Nc2nc3ccccc3c(=O)s2)cc1	·	16µM*	?	13µM*
COc1ccc(CC(=O)c2ccccc2C(=O)O)cc1	-10%	10µM*	-1%	?
Cn1c(-c2ccc(Br)o2)nc2cc(Br)ccc21	-86%	?	-1%	?
COc1ccc(O[C@H]2C=C[C@@H](c3ccccc3)O[C@H]2COC(=O)CC/C(C)=N\O[C@@H](C)c2cc(-c3c(C)cc(C)cc3C)no2)cc1	·	2%[9.22 µM]	·	6%[9.22 µM]
O=C(NCCN1CCCCC1)c1ccc(Cn2c(SCc3ccccc3)nc3cccnc32)cc1	-12%[10.9 µM]	10µM*	?	13µM*
CCOC(=O)c1ccc(NC(=O)CSc2nc3c(c(=O)n2C)SC(C)C3)cc1 (stereo not drawn)	-18%	13µM*	-1%	7.9µM*
Cc1cc(Br)cc(C)c1NC(=O)c1cnc2ccccn2c1=O	3%[10.9 µM]	-27%	-3%	2%
N[C@@H](Cc1c[nH]c2ccc([N+](=O)[O-])cc12)C(=O)O	2%[10.9 µM]	3%[9.22 µM]	0%[11.4 µM]	7%[9.22 µM]
C#C[C@@]1(O)CC[C@H]2[C@H]3CCC4=Cc5oncc5C[C@]4(C)[C@@H]3CC[C@@]21C	·	·	17%	·
SMILES	Imprint erasure	p53ts 39C tox	IkB signaling	p53ts 32C tox
Cn1c(-c2ccc(Br)o2)nc2ccccc21	-99%	10µM*	8%	7.9µM*
O=C1C=C(NCCO)C(=O)c2cnccc21	-72%	4µM*	·	3.2µM*
O=C(Nc1cccc(-c2nnc(-c3ccccc3)o2)c1)c1ccc(Br)o1	-23%	25µM*	?	?
CCOC(=O)c1cc(-c2ccccc2)n(CC(=O)Nc2cc(Cl)c(OC)cc2OC)c1C	-10%[10.9 µM]	20µM*	1%	0%
O=C(Nc1ccc2c(c1)nc1n2CCSC1)c1ccccc1	-74%	6.3µM*	?	3.2µM*
Cc1cc(/C=C2/C(=O)NN(c3ccccc3)C2=O)c(C)n1-c1cccc(O)c1	·	13µM*	·	·
CCN(CC)c1nc(-c2ccc(C(C)(C)C)cc2)nc2ccccc12	-11%[10.9 µM]	13µM*	?	13µM*
CCN(CC)c1ccc(NC(=O)c2ccco2)cc1	-36%	10µM*	5%	10µM*
Cc1ccsc1C(=O)Nc1ccc2c(c1)OCCO2	·	14µM*	·	·
COc1cc(NC(=O)Cn2c(-c3ccccc3)cc(C(C)=O)c2C)cc(OC)c1	-7%[10.9 µM]	35%	2%	5%
COc1ccc(OC)c2[nH]c(=O)c(CCNC(=O)c3cc4ccccc4o3)cc12	-77%	?	?	13µM*
COc1ccc(-c2cc(C(F)(F)F)n3nc(-c4ccc(Cl)cc4)cc3n2)cc1OC	7%[10.9 µM]	9%	1%	-5%
Cc1ccc(NS(=O)(=O)c2ccc3[nH]c4c(c3c2)CCCCCC4)cc1	-7%[10.9 µM]	?	-1%	-3%
[ClH+][Cu][ClH+].[Cu].[OH2+]c1ccc2ccccc2c1CN1CCCCC1.[OH2+]c1ccc2ccccc2c1CN1CCCCC1	-13%[10.9 µM]	·	·	·
Cc1cc(C)c(NC(=O)Cn2nnc3sc4c(c3c2=O)CCC(C(C)(C)C)C4)c(C)c1 (stereo not drawn)	-11%[10.9 µM]	13µM*	0%	?
COc1ccc(OC)c(CCNC(=O)c2nc(-c3ccc(Cl)cc3)n3c2CCCCC3)c1	·	·	·	22%
CCOC(=O)c1[nH]c(C)c(C(=O)NC(CC)Cc2ccccc2)c1C (stereo not drawn)	-12%[10.9 µM]	-3%	?	11%
C=Cc1ccc(Cn2c(C(=O)O)c(CNCCc3ccccc3)c3ccc(C)cc32)cc1	5%[10.9 µM]	?	?	38%
COc1ccc(C(=O)NC(c2ccccc2Cl)c2cc(Cl)c3cccnc3c2O)cc1 (stereo not drawn)	-21%[10.9 µM]	2.5µM*	?	-9%
Cc1ccc(F)cc1NC(=O)c1ccc(Cn2nc(N3CCN(c4ccccc4)CC3)ccc2=O)o1	-17%[10.9 µM]	20%	?	25%
COc1ccc2nc(NC(=O)c3nc(S(=O)(=O)Cc4ccccc4)ncc3Cl)sc2c1	-44%[10.9 µM]	5µM*	?	13µM*
COc1ccc(C(=O)NNc2ncnc3c2cnn3-c2ccc(C)c(Cl)c2)cc1	-13%[10.9 µM]	33%	0%	-6%
COc1ccccc1Nc1nn2c(=O)c3ccc(C(=O)NC(C)c4ccccc4)cc3nc2s1 (stereo not drawn)	-5%[10.9 µM]	12%	-2%	3%
COc1ccc(-c2nnc(SC(C)C(=O)Nc3ccc4c(c3)OCCO4)o2)cc1 (stereo not drawn)	-16%	13µM*	1%	16µM*
[N-]=[N+]=Nc1ccc(C(=O)CSC[C@@H](NC(=O)CC[C@@H](N)C(=O)O)C(=O)NCC(=O)O)cc1	·	11%	-3%	16%
CC/C(=C(/c1ccccc1)c1ccc(OCCN(C)C)cc1)c1ccccc1	-38%	·	·	·
COc1ccc(Nc2nc3c(S(=O)(=O)c4ccccc4)nnn3c3ccc(Cl)cc23)cc1	-5%[10.9 µM]	10µM*	0%	?
CCCCC(CC)CNC(=O)c1ccc2c(=O)n(Cc3ccc(OC)cc3)c(=O)[nH]c2c1 (stereo not drawn)	-4%[10.9 µM]	28%	1%	5%
COc1ccc(OC)c(NC(=O)Cn2ncc3c2-c2ccccc2OC3)c1	-3%[10.9 µM]	15%	0%	-3%

Source: PubChem (National Center for Advancing Translational Sciences (NCATS))
